From PubChem BioAssay AID1645886 (National Center for Advancing Translational Sciences (NCATS), 2021)
About 260 (1.6%) of roughly 16,000 compounds were called active. Another 14% or so got no clear call; they are omitted. The call rests on the fitted dose curve; in most records, active means well fitted inhibition curve with a large enough effect; inconclusive means small, poorly fitted or top-dose-only effect; inactive means no such curve, though single readings can be large or run the other way. The entries come from a sample that favours actives as a whole. A call without a number means that no potency is given here.

Molecular target: Rap guanine nucleotide exchange factor 4 (Homo sapiens) (UniProt Q8WZA2)
Assay: Validation qHTS for antagonist of cAMP-regulated guanine nucleotide exchange factor 4 (EPAC2); further: nearly all actives have a fitted effect of over 40% in size
Settings: EPAC2 Rap1B BODIPY-GDP exchange, fluorescence; series mostly up to 112 µM
Description: Principle Investigator: Xiaodong Cheng Ph.D. The University of Texas Medical Branch, […], TX MLPCN Grant: NS066510 In multi-cellular eukaryotic organisms, the effects of cAMP are transduced by two ubiquitously-expressed intracellular cAMP receptors, the classic protein kinase A/cAMP-dependent protein kinase (PKA/cAPK) and the more recently discovered exchange protein directly activated by cAMP/cAMP-regulated guanine nucleotide exchange factor (EPAC/cAMP-GEF). Both PKA and EPAC are ubiquitously expressed in all tissues, and an increase in intracellular cAMP levels will lead to the activation of both PKA and EPAC. Therefore, careful dissections of the individual role and relative contribution of EPAC and PKA within the overall cAMP signaling in various model systems are critical for further elucidating the mechanism of cAMP signaling. To date no EPAC-specific antagonists and agonist, as well as isoform-specific agonists have been reported, and developing EPAC-specific pharmacological probes to determine the physiological functions that EPAC play in the overall cAMP-mediated signaling remains a major challenge within the research field. Furthermore, identified regulators of EPAC may lead to new mechanism-based therapeutic strategies specifically targeting the EPAC / cAMP-signaling components as EPAC has been implicated to play important roles in major human pathological conditions such as diabetes, heart disease, and cancer. This qHTS will be used to screen the Molecular Libraries Small Molecule Repository (MLSMR) as a concentration-titration series using the NCGC unique quantitative screening (qHTS) platform to find activators for EPAC1. In addition, this assay will also be used as a counterscreen for the EPAC2 qHTS. This fluorescent based assay is developed and validated for EPAC1 that measures exchange using EPAC effector Rap1 complex with BODIPY-GDP, a GDP analog with a tethered fluorophores. Activators are identified by monitoring the change in fluorescence signal as the exchanged free BODIPY-GDP has a reduced fluorescence compared to Rap1-bound BODIPY-GDP. Increase in signal (activation) is the desired outcome for the EPAC1 agonist while no activity in this assay is desired for the EPAC2 agonist counterscreen. Reference: [1] de Rooij, J., Zwartkruis, F. J., Verheijen, M. H., Cool, R. H., Nijman, S. M., Wittinghofer, A., and Bos, J.L. (1998) Nature 396, 474-477.
Briefly, three uL of reagents (100 nM EPAC2, 250 nM RAP1B-BODIPY-GDP, 50 uM GDP) were dispensed into a 1536-well Greiner black solid-bottom medium binding assay plate. Controls and test compounds (23 nL) were transferred to the plate via a Kalypsys pin tool equipped with a 1536-pin array. The plates were centrifuged at 1,000 rpm for 15 seconds followed by 5 minute incubation at room temperature. The assay plates were read at 5 minute intervals for 30 minutes in the ViewLux plate reader using 480nm excitation and 540nm emission filters. The results were normalized to the agonist positive control of 6.5 mM cAMP.
Potency means the concentration at half of the fitted maximal effect.

Chain of Rap guanine nucleotide exchange factor 4 (Homo sapiens) (Q8WZA2 whole entry, looked up): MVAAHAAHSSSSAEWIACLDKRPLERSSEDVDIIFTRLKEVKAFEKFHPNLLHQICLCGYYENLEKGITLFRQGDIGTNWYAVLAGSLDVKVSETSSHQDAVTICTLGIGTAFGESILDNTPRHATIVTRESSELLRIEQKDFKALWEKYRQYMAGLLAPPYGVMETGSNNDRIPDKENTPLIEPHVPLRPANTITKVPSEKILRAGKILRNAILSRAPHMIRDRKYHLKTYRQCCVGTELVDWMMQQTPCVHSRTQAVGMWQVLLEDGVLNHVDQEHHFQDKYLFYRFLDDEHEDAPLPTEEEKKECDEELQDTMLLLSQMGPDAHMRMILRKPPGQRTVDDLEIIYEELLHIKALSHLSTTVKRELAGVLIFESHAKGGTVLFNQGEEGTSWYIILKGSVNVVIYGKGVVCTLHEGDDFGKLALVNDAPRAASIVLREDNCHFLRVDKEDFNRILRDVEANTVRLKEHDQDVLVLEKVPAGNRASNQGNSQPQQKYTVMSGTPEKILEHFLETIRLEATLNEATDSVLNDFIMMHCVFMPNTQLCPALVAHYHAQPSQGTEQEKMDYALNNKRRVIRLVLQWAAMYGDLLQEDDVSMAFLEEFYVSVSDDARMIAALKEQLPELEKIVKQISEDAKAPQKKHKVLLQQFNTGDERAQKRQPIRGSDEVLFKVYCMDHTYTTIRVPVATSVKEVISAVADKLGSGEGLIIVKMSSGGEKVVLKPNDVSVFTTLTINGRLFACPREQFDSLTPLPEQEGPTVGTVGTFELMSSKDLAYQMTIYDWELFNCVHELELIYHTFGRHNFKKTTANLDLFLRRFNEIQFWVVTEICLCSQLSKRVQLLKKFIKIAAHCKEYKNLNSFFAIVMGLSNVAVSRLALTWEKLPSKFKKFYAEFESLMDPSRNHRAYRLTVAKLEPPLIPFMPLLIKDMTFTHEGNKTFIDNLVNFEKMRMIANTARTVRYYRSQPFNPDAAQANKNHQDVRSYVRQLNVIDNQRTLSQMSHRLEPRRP

SMILES	Potency	activity, negative = inhibition
COc1ccc2[nH]cc(CCNc3ncnc4ccc(-c5ccc(C(=O)N(C)C)cc5)cc34)c2c1	inactive	
CC1(C)C=CC(=O)[C@]2(C)C1CC(=O)[C@]1(C)C2CC[C@@]2(C)C(c3ccoc3)OC(=O)C3OC321 (stereo partly drawn)	inactive	
Cc1ccc(-c2ncc(Cl)cc2-c2ccc(S(C)(=O)=O)cc2)cn1	inactive	
O=C1c2ccccc2C(=O)C1c1ccccc1	inactive	
COc1ccccc1CNc1ccnc(-c2c(C)noc2C)n1	inactive	
Cc1cccc(CNC(=O)c2cnn(-c3nccc(-c4ccccc4F)n3)c2C2CC2)n1	inactive	
CNc1ncnc2ccc(-c3cccc(NS(C)(=O)=O)c3)cc12	inactive	
CCCCC/C=C\C/C=C\CCCCCCCCCC(=O)O		-26.6% [at 11.4 µM] (inactive)
CC1(C)S[C@@H]2[C@H](NC(=O)COc3ccccc3)C(=O)N2C1C(=O)OCc1ccccc1 (stereo partly drawn)	inactive	
CC(C)N1C[C@@H](NCc2ccccc2O)C[C@H]1C(=O)N1CCN(c2cccc(C(F)(F)F)c2)CC1	inactive	
O=C(c1ccco1)N1CCC2(CC1)CCN(c1ncccn1)CC2	inactive	
COc1ccccc1N1CCN(C[C@@H]2CN3C(=O)N(C)c4ccccc4C3=N2)CC1	inactive	
C[C@@H]1O[C@@H](OC[C@H]2O[C@@H](Oc3c(-c4cccc(O)c4O)oc4cc(O)cc(O)c4c3=O)[C@H](O)[C@@H](O)[C@@H]2O)[C@H](O)[C@H](O)[C@H]1O	inactive	
CC(C)c1cnc(NC(=O)Cc2ccccc2)s1	inactive	
O=C(c1cccc(F)c1)N1CCC2(CCCN(Cc3ccncc3)C2)CC1	inactive	
COCCn1c(=O)c(-c2cccs2)nc2cncnc21	inactive	
COc1cccc(Cn2c(=O)c(-c3ccccc3)nc3cnc(OC)nc32)c1	inactive	
CS(=O)(=O)N1CCC2(CC1)CN(Cc1cc(C(F)(F)F)cc(C(F)(F)F)c1)C2	inactive	
COc1ccc(C(=O)N2CCC3(CCCN(C(c4ccccc4)c4ccccc4)C3)CC2)cc1	inactive	
CN(C)c1ccc(-c2nc(NCCN3CCOCC3)c3ccccc3n2)cc1	inactive	
Cc1ccc(CN2CCCOCCS2(=O)=O)cc1	inactive	
CN(C)C(=O)c1ccc(-c2cncnc2NC2CCNCC2)cc1	inactive	
C[N+](C)(C)CCCCCNCC12CC3CC(CC(C3)C1)C2	inactive	
C/C=C(/C)C(=O)OC1Cc2c(ccc3ccc(=O)oc23)OC1(C)C (stereo not drawn)	inactive	
c1cncc(-c2nc(N3CCNCC3)c3ccccc3n2)c1	inactive	
CC[N+](C)(CC)CCC[n+]1c(-c2ccccc2)c2cc(N)ccc2c2ccc(N)cc21	50.1 µM (active)	
COc1ccc(CN2CCC3(CCC(CNC(=O)c4ccco4)O3)CC2)cc1OC (stereo not drawn)	inactive	
CO/N=C(\C(=O)N[C@@H]1C(=O)N2C(C(=O)O)=CCS[C@H]12)c1csc(N)n1	inactive	
